Laboratory results published in the supplement of paper PMC10849652.
Targets with a hit are over-represented here; the source holds about 8,800 in all. About 0.5% of all pairs of compound and target were hits.

Experiments:
Experiment in all cases: log2 fold change, soluble protein after heating vs DMSO (PISA); higher = thermal stabilisation; K562 lysate, 10 uM; active = over 0.2 and 3.5 SD of the protein, either way, in both replicates (recomputed)
alvocidib = compound: CN1CC[C@H](c2c(O)cc(O)c3c(=O)cc(-c4ccccc4Cl)oc23)[C@H](O)C1 [alvocidib]
Summary of the method: (§1)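 Pellets of K562 cells were dounce-homogenised in PBS pH 7.4 with 1 mM MgCl2, and the crude extract was held at 1 mg/mL protein for a 30 min treatment with 10 μM compound. Aliquots were heated for 3 min over 48°C-58°C and pooled before NP-40 was added to 0.5% at 4°C. The supernatant from 21,000xg for 90 min was quantified by TMTpro 16plex LC-MS/MS with channel sums equalised. Values are reported from duplicates as log-two fold change in thermal stability relative to solvent controls.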

Tubastatin A = compound: CN1CCc2c(c3ccccc3n2Cc2ccc(C(=O)NO)cc2)C1 [Tubastatin A]
Summary of the method: as §1

[1] = compound: CNC(=O)C1=CC=CC=C1NC2=NC(=NC=C2Cl)NC3=C(C=C(C=C3)N4CCOCC4)OC
Summary of the method: as §1

defactinib = compound: CNC(=O)c1ccc(Nc2ncc(C(F)(F)F)c(NCc3nccnc3N(C)S(C)(=O)=O)n2)cc1 [defactinib]
Summary of the method: as §1

[2] = compound: CNc1nc(-c2ccc3c(N)n[nH]c3c2)cc(N2C[C@@H](C(=O)NC3CCCCC3)CC[C@H]2C)n1
Summary of the method: as §1

encorafenib = compound: COC(=O)N[C@@H](C)CNc1nccc(-c2cn(C(C)C)nc2-c2cc(Cl)cc(NS(C)(=O)=O)c2F)n1 [encorafenib]
Summary of the method: as §1

[3] = compound: COC(=O)[C@H](CCSC)NC(=O)C1=C(C=C(C=C1)NC[C@H](CS)N)C2=CC=CC=C2
Summary of the method: as §1

alisertib = compound: COc1cc(Nc2ncc3c(n2)-c2ccc(Cl)cc2C(c2c(F)cccc2OC)=NC3)ccc1C(=O)O [alisertib]
Summary of the method: as §1

[4] = compound: COc1cc2nc(-c3cc(F)ccc3O)nc(N[C@@H]3CNC[C@H]3C(C)(C)O)c2cc1OC
Summary of the method: as §1

gefitinib = compound: COc1cc2ncnc(Nc3ccc(F)c(Cl)c3)c2cc1OCCCN1CCOCC1 [gefitinib]
Summary of the method: as §1

lapatinib = compound: CS(=O)(=O)CCNCc1ccc(-c2ccc3ncnc(Nc4ccc(OCc5cccc(F)c5)c(Cl)c4)c3c2)o1 [lapatinib]
Summary of the method: as §1

pictilisib = compound: CS(=O)(=O)N1CCN(Cc2cc3nc(-c4cccc5[nH]ncc45)nc(N4CCOCC4)c3s2)CC1 [pictilisib]
Summary of the method: as §1

crizotinib = compound: C[C@@H](Oc1cc(-c2cnn(C3CCNCC3)c2)cnc1N)c1c(Cl)ccc(F)c1Cl [crizotinib]
Summary of the method: as §1

[5] = compound: C[C@H](C1=CC=C(C=C1)C(=O)NC2=C3C=CNC3=NC=C2)N
Summary of the method: as §1

duvelisib = compound: C[C@H](Nc1ncnc2nc[nH]c12)c1cc2cccc(Cl)c2c(=O)n1-c1ccccc1 [duvelisib]
Summary of the method: as §1

gandotinib = compound: Cc1cc(Nc2cc(CN3CCOCC3)c3nc(C)c(Cc4ccc(Cl)cc4F)n3n2)n[nH]1 [gandotinib]
Summary of the method: as §1

tozasertib = compound: Cc1cc(Nc2cc(N3CCN(C)CC3)nc(Sc3ccc(NC(=O)C4CC4)cc3)n2)n[nH]1 [tozasertib]
Summary of the method: as §1

doramapimod = compound: Cc1ccc(-n2nc(C(C)(C)C)cc2NC(=O)Nc2ccc(OCCN3CCOCC3)c3ccccc23)cc1 [doramapimod]
Summary of the method: as §1

bafetinib = compound: Cc1ccc(NC(=O)c2ccc(CN3CC[C@H](N(C)C)C3)c(C(F)(F)F)c2)cc1Nc1nccc(-c2cncnc2)n1 [bafetinib]
Summary of the method: as §1

[6] = compound: Cc1cccc(CC(=O)N2CCc3c2ccc(-c2cn(C)c4ncnc(N)c24)c3F)n1
Summary of the method: as §1

Measured: log2 fold change

WDR20 isoform 7 (UniProt Q8TBZ3)
active: [5] -0.416
inactive: alvocidib -0.041 | Tubastatin A -0.035 | [1] 0.02 | defactinib -0.049 | [2] -0.13 | encorafenib 0.078 | [3] -0.114 | alisertib 0.175 | [4] -0.002 | gefitinib -0.149 | lapatinib 0.015 | pictilisib -0.006 | crizotinib -0.069 | duvelisib 0.043 | gandotinib -0.009 | tozasertib 0 | doramapimod -0.022 | bafetinib 0.07 | [6] 0.081

WDR91 (UniProt A4D1P6)
Sequence of UniProt A4D1P6 (A4D1P6 whole entry, looked up): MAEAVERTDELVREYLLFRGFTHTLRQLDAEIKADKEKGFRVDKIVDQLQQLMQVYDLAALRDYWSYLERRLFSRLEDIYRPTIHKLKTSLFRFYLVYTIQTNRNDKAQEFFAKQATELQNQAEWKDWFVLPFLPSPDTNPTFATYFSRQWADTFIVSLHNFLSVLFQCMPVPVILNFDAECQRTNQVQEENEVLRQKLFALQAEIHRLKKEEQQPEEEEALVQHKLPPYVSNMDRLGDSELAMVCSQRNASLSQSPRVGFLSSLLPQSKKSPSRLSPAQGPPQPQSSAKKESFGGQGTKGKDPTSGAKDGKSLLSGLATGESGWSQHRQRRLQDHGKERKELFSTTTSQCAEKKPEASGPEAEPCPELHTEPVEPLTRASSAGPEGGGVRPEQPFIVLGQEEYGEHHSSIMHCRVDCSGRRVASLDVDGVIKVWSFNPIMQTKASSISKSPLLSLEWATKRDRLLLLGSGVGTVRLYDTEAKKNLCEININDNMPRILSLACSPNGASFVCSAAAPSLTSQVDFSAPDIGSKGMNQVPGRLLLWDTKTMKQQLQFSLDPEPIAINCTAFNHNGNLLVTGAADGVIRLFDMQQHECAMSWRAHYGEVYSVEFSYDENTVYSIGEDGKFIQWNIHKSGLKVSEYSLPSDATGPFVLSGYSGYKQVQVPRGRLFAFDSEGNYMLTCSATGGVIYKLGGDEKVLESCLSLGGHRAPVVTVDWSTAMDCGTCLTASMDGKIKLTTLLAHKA
inactive: alvocidib -0.018 | Tubastatin A -0.097 | [1] 0.017 | defactinib -0.003 | [2] -0.056 | encorafenib 0.026 | [3] 0.1 | alisertib 0.013 | [4] -0.007 | gefitinib -0.004 | lapatinib -0.003 | pictilisib -0.012 | crizotinib -0.009 | [5] -0.001 | duvelisib 0.002 | gandotinib 0.048 | tozasertib 0 | doramapimod 0.038 | bafetinib -0.05 | [6] 0.052

YDJC (UniProt A8MPS7)
Sequence of UniProt A8MPS7 (A8MPS7 whole entry, looked up): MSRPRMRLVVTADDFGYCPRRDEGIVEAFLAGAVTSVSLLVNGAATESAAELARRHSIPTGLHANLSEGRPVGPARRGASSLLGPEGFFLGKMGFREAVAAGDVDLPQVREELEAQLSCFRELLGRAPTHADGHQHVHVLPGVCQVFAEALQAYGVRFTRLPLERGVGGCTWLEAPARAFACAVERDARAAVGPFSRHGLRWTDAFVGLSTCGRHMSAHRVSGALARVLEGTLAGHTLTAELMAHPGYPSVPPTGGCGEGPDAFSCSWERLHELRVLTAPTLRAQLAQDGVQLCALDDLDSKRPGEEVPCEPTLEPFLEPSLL
inactive: alvocidib -0.039 | Tubastatin A 0.052 | [1] 0.014 | defactinib -0.026 | [2] 0.014 | encorafenib -0.025 | [3] -0.036 | alisertib 0.035 | [4] 0.007 | gefitinib -0.02 | lapatinib -0.003 | pictilisib -0.016 | crizotinib 0.022 | [5] -0.031 | duvelisib -0.044 | gandotinib 0.02 | tozasertib 0.022 | doramapimod 0.025 | bafetinib -0.017 | [6] -0.033

ZC3H13 (UniProt Q5T200)
Sequence of UniProt Q5T200 (Q5T200 whole entry, looked up): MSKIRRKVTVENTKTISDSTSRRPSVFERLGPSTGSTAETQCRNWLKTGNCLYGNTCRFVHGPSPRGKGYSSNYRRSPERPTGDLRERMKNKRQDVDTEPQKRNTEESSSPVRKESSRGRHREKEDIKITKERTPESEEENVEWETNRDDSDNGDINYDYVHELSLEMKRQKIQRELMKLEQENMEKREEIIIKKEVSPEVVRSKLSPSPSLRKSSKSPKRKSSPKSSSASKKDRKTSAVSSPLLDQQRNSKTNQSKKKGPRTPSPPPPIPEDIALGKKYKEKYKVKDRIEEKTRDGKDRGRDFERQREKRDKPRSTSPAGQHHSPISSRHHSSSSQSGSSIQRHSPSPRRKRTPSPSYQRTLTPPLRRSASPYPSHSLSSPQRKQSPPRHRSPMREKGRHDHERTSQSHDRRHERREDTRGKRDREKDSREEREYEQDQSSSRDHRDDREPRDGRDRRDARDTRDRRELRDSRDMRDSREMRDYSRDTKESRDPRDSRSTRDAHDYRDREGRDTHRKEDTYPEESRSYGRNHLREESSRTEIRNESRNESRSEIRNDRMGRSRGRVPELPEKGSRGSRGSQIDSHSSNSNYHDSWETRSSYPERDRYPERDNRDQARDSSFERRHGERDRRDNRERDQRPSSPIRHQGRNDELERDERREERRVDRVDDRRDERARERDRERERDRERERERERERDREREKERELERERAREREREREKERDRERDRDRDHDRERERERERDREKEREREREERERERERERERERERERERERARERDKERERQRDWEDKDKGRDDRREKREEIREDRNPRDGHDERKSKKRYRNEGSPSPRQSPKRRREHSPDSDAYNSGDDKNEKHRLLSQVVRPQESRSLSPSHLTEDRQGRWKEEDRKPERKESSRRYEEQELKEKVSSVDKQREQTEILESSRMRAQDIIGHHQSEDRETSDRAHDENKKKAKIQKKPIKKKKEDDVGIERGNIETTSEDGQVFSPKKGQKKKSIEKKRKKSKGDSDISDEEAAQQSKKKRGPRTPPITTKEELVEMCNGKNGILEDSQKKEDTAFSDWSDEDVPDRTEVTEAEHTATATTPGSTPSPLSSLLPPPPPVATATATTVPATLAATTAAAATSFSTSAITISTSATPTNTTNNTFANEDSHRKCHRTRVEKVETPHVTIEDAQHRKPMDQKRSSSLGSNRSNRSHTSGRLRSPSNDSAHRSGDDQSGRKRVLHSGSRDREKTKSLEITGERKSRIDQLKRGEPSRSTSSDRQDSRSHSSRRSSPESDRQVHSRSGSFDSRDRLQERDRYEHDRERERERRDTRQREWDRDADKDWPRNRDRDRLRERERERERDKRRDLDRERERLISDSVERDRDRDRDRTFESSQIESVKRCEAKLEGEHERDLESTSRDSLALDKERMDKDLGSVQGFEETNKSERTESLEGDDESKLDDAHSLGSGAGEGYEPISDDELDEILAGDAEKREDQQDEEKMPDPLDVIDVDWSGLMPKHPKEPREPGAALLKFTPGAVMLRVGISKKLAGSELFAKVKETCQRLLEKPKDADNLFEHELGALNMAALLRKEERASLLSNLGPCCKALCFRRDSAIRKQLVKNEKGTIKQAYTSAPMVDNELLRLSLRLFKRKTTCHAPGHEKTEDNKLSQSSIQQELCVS
active: alisertib -0.362
inactive: alvocidib -0.063 | Tubastatin A 0.063 | [1] -0.073 | defactinib 0.088 | [2] -0.028 | encorafenib -0.069 | [3] 0.021 | [4] 0.016 | gefitinib -0.077 | lapatinib -0.013 | pictilisib -0.022 | crizotinib -0.057 | [5] 0.039 | duvelisib 0.041 | gandotinib -0.063 | tozasertib 0.062 | doramapimod 0.149 | bafetinib 0.017 | [6] 0.102

WDR36 (UniProt Q8NI36)
inactive: alvocidib 0.021 | Tubastatin A -0.102 | [1] 0.028 | defactinib -0.018 | [2] -0.062 | encorafenib -0.025 | [3] 0.134 | alisertib 0.008 | [4] 0.004 | gefitinib -0.03 | lapatinib 0.013 | pictilisib -0.008 | crizotinib -0.02 | [5] 0.024 | duvelisib 0.016 | gandotinib -0.097 | tozasertib 0.017 | doramapimod 0.061 | bafetinib 0.005 | [6] -0.004

UNC45A (UniProt Q9H3U1)
Sequence of UniProt Q9H3U1 (Q9H3U1 whole entry, looked up): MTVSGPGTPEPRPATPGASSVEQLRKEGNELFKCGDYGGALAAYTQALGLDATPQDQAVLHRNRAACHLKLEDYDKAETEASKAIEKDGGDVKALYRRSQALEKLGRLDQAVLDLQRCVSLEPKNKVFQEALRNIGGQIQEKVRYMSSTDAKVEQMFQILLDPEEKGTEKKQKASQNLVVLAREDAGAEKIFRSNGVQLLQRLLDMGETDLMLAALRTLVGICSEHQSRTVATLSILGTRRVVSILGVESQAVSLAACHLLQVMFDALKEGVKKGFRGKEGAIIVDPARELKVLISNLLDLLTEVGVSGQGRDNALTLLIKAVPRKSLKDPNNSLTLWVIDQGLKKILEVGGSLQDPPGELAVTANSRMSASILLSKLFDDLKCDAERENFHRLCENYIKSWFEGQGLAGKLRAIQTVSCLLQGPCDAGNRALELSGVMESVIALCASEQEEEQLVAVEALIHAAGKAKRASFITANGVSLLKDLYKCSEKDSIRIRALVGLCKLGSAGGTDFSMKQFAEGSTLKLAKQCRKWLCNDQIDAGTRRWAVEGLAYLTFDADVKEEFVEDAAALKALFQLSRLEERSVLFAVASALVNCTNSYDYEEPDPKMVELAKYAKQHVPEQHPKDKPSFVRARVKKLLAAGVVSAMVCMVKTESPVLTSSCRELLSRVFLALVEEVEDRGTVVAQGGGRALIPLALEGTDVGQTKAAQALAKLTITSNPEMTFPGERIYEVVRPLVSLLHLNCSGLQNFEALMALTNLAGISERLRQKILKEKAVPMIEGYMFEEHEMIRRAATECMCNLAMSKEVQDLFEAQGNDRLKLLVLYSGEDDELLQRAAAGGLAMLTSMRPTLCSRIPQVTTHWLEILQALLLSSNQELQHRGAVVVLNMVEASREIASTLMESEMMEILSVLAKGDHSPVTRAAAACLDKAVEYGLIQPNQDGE
inactive: alvocidib -0.017 | Tubastatin A -0.146 | [1] 0 | defactinib 0.018 | [2] -0.011 | encorafenib -0.003 | [3] 0.044 | alisertib 0.006 | [4] 0.001 | gefitinib -0.02 | lapatinib -0.006 | pictilisib -0.026 | crizotinib -0.045 | [5] 0.019 | duvelisib -0.003 | gandotinib -0.111 | tozasertib 0 | doramapimod 0.027 | bafetinib -0.018 | [6] 0.021

WDR24 (UniProt Q96S15)
inactive: alvocidib -0.001 | Tubastatin A -0.096 | [1] -0.032 | defactinib 0.053 | [2] -0.054 | encorafenib 0.022 | [3] 0.125 | alisertib -0.02 | [4] 0.021 | gefitinib -0.008 | lapatinib -0.004 | pictilisib 0.104 | crizotinib -0.006 | [5] -0.072 | duvelisib 0.004 | gandotinib 0.072 | tozasertib 0.065 | doramapimod -0.166 | bafetinib -0.134 | [6] 0.125

VARS (UniProt P26640)
Sequence of UniProt P26640 (P26640 whole entry, looked up): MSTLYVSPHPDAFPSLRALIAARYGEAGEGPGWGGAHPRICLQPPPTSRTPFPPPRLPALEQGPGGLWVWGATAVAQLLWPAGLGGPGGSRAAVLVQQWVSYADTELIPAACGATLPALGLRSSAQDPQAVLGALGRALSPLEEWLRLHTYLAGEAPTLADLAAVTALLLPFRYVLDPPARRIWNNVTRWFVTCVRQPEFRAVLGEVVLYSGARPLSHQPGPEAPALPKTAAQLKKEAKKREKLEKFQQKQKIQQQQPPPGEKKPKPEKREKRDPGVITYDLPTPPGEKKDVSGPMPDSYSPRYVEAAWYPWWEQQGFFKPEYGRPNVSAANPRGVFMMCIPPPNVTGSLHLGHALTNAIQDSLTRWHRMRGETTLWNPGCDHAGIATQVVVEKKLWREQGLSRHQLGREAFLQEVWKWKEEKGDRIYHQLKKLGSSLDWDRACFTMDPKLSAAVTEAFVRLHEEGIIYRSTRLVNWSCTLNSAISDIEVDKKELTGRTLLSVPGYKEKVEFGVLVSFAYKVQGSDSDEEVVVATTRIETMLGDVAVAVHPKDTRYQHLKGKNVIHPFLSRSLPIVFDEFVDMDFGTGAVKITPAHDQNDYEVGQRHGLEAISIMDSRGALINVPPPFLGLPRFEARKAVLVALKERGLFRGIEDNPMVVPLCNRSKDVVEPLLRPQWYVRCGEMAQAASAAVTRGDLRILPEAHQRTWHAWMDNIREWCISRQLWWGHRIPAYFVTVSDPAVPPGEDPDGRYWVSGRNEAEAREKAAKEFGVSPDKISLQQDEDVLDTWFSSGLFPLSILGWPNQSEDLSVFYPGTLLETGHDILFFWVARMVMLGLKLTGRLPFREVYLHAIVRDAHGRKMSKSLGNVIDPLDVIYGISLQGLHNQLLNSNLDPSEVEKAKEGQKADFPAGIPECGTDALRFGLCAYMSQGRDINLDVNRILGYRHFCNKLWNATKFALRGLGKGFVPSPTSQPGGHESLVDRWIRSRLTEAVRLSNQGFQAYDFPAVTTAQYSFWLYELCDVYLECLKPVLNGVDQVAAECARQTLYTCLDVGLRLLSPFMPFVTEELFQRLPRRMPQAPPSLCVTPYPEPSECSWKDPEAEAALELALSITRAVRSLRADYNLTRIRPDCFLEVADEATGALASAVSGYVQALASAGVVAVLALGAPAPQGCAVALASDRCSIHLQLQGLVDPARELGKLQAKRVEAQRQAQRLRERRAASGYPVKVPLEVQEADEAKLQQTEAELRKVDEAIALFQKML
inactive: alvocidib -0.003 | Tubastatin A -0.086 | [1] 0.002 | defactinib 0.025 | [2] -0.008 | encorafenib -0.008 | [3] 0.16 | alisertib -0.02 | [4] 0.003 | gefitinib -0.006 | lapatinib -0.017 | pictilisib -0.027 | crizotinib -0.068 | [5] -0.004 | duvelisib 0.002 | gandotinib -0.092 | tozasertib -0.021 | doramapimod 0.022 | bafetinib -0.012 | [6] 0.029
